GPR151 activ = human GPR151 activation; Q8TDV0; PathHunter beta-arrestin GPR151 cells, luminescence; activation, % at 11.2 µM; hit rate 1% among 650,000; AID 1508602; in the data active = activation above about 4.9%;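 note: 0% = median of compound wells and 100% = cells with positive control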
MITF primary = blocks human microphthalmia-associated transcription factor; hit rate 0.91% among 650,000; AID 1259374; O75030; AlphaScreen MITF homodimerization, bead proximity signal; inhibition, % at 2.6 µM; in the data active = inhibition above about 50%;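 note: 0% = vehicle wells with protein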
Target sequence (O75030 whole entry, looked up): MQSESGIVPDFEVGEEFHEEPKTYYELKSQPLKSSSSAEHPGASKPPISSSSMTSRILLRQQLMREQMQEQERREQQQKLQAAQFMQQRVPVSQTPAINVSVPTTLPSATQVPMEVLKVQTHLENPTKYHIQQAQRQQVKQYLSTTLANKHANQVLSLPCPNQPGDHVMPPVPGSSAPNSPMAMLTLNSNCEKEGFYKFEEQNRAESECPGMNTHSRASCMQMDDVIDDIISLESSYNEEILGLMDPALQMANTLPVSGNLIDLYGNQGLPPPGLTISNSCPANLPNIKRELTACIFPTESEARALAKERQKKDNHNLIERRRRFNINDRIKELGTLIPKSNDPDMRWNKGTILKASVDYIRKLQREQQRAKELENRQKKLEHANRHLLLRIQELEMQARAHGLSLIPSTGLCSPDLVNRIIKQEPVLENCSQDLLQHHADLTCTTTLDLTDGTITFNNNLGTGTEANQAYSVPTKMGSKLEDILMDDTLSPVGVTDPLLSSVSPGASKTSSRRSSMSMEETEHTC
FBW7 act = activators of human E3 ligase FBW7; Q969H0; hit rate 0.13% among 650,000; normalized activity (activation), % at 26.1 µM; AID 1259310; AlphaScreen FBW7–phospho-cyclin E peptide binding, activator screen; in the data active = normalized activity above about 1.9%;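 note: purified mutant Fbw7 with reduced substrate affinity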
TEAD-YAP block = TEAD-YAP interaction inhibition. HEK-TIYL cells, TEAD-Gal4/YAP UAS-luciferase luminescence. inhibition, % at 9.12 µM. hit rate 1.4% among 640,000; in the data active = inhibition above about 32%;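 note: 0% = median of test compound wells and 100% = reference inhibitor wells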
Starred values were filed as active, the others as inactive; ! = a repeat was not active. A selection: hits, their analogues and other compounds. The true share with any hit is near 3.5%.

SMILES	GPR151 activ	MITF primary	FBW7 act	TEAD-YAP block
OC1CCN(c2ccnc(Nc3ccc(N4CCOCC4)cc3)c2)CC1	0	1	0	-4
Cc1cc(C)cc(Oc2nc3ccccn3c(=O)c2/C=C(\C#N)C(=O)N2CCOCC2)c1	1	13	0	37*
Cc1[nH]nc2c1C(c1cc(Br)c(C)s1)C(C#N)=C(N)O2 (stereo not given)	-2	8	0	33*
CCOc1ccc(NCC(=O)N/N=C/c2cc(OC)ccc2O)cc1	2	2	0	13
CC(C)(C)c1ccc(-c2nc3cc(NC(=O)c4ccc(-c5cccc([N+](=O)[O-])c5)o4)ccc3o2)cc1	1	-13	0	34*
Oc1ccc(CCNc2ccnc(Nc3ccncc3)n2)cc1	-1	-18	0	75*
Cc1ccnc(NC(c2ccsc2)c2ccc3cccnc3c2O)c1 (stereo not given)	0	62*	0	89*
CCc1nn2cc(-c3ccc(F)cc3)nc2s1	-10	9	0	40*
O=C(NCCCN1CCN(c2ccc(Cl)cc2)CC1)Nc1ccc(F)cc1	0	-7	0	-9
CNC(=O)c1ccccc1Nc1cc(Nc2ccc3c(c2)CC(=O)N3)ncc1C(F)(F)F	0	16	0	51*
COc1ccc(CNc2ccnc3c(-c4cncnc4)cnn23)cc1	2	15	-1	44*
O=C(Nc1ccccc1)c1cccc(N2CCCC2CO)n1 (stereo not given)	-1	11	0	-28
CCOC(=O)C1(Cc2ccccc2)CCN(Cc2ccc(N3CCNC3=O)cc2)CC1	1	-3	0	-8
Cc1n[nH]c(=O)nc1N/N=C/c1ccc(C(C)C)cc1	-4	-15	0	12
O=C(Cn1c2c(c3ccccc31)CCC2)NC1=NCCS1	0	10	0	77*
COc1ccc(N2CCN(CCNc3ncnc4nc[nH]c34)CC2)cc1	0	-8	0	-11
CCN1/C(=C\C(C)=O)Sc2ccc3ccccc3c21	-1	11	0	-1
O=C(Nc1ccc(O)cc1)c1ccc(N2C(=O)c3cccc([N+](=O)[O-])c3C2=O)cc1	-1	2	0	35*
CC1=NOC(=O)/C1=C/c1ccc(O)cc1O	0	53*	0	1
COc1ccc(-n2nnc3c(=O)n(CC(=O)NC4CCCC4)cnc32)cc1OC	1	5	0	0
O=C(Nc1nc2ccccc2[nH]1)c1ccccc1Cl	-11	3	0	83*
CCNc1cc(N(CC)CCO)c2noc3c2c1C(=O)c1ccccc1-3	-2	47	-1	7
C=CCNC(=O)C1CCC(=O)N1C(C)C (stereo not given)	0	-7	2.1*	-1
COC(=O)c1cc2c(=O)n3cc(C)ccc3nc2n(CCCN2CCOCC2)c1=N	-1	4	0	-35
NNC(=O)c1ccc(CN(Cc2ccccc2)S(=O)(=O)c2ccc(Cl)cc2)cc1	-2	-3	0	-6
SMILES	GPR151 activ	MITF primary	FBW7 act	TEAD-YAP block
Nc1nccc(-c2ccc3nc(C4COc5ccc(C(=O)NC6CCCCC6)cc5C4)[nH]c3c2)n1 (stereo not given)	1	0	6.0*	6
Cc1c(C(=O)Nc2ccc(F)cc2)sc2ncn(CC(=O)N3CCC(C)CC3)c(=O)c12	-1	5	0	1
C/C(=N/Nc1nc2c(c(=O)n(C)c(=O)n2C)n1Cc1ccccc1)c1ccccc1O	1	6	0	7
Cc1cc(C)nc(/N=C(\N)Nc2cc(Cl)ccc2C)n1	-2	7	0	5
Nc1cc(Cl)ccc1N1CCCCC1	-1	-9	0	-14
CCCS(=O)(=O)N1CCCC(C(=O)N2CCN(Cc3ccccc3)CC2)C1 (stereo not given)	1	7	0	12
O=C(CN1CCCC1)Nc1ccccc1	4	11	1	-14
O=C1c2ccccc2C(=O)c2c1oc1c3c(ccc21)OCN(CCCN1CCOCC1)C3	-1	22	0	81*
CN(C)c1ccc(/C=C2/N=C(c3ccc4c(c3)OCO4)OC2=O)cc1	1	1	0	4
Cc1nn(C)c(C)c1CN(C)S(=O)(=O)c1ccc2ccccc2c1	2	-2	0	56*
CC1=C(C(=O)OCc2ccccc2)C(c2cccc([N+](=O)[O-])c2)n2nnnc2N1 (stereo not given)	-1	29	0	6
NC(=O)c1ccc(-c2nc(NCc3cccnc3)c3ncn(-c4ccccc4)c3n2)cc1	0	2	0	55*
Fc1ccc(-n2ncc3c(Oc4ccc(Cl)cc4)ncnc32)cc1	0	8	0	42*
N#Cc1cc2cc3c(cc2nc1SCC(=O)NCc1ccc2c(c1)OCO2)OCCO3	0	18	0	50*
COc1cccc(CC(=O)NCC2COc3ccccc3O2)c1OC (stereo not given)	0	4	0	1
COc1cc(C(=O)/C=C/c2ccc(F)cc2)ccc1O	0	-14	0	66*
COc1ccc(CCNc2cc(-c3ccccc3)nc(N)n2)cc1	0	3	0	42*
Brc1ccc(C2Nc3c(I)cccc3C3C=CCC32)cc1 (stereo not given)	-2	10	0	11
O=C1CCCC2=C1C(c1ccc(Cl)c(Cl)c1)Nc1ccc(C(=O)c3ccccc3)cc1N2 (stereo not given)	0	4	0	50*
O=C(NCCn1cc(SCC(=O)N2CCOCC2)c2ccccc21)c1ccc(F)cc1	1	1	0	32*
Cc1ccc(N2CC(=O)Nc3ccccc3S2(=O)=O)cc1C	1	17	0	52*
C=CC1=C(C)C2=CC3=NC(=C(CC(=O)[O-])C4=NC(=C(C)C4=C([O-])[O-])C=c4[n-]c(c(C)c4CC)=CC1=N2)C(CCC(=O)[O-])C3C.C=CC1=C(C)C2=CC3=NC(=C(CC(=O)[O-])C4=NC(=C(C)C4=C([O-])[O-])C=c4[n-]c(c(C)c4CC)=CC1=N2)C(CCC(=O)[O-])C3C.[Cu+2].[Na+].[Na+].[Na+] (stereo not given)	0	60*	0	14
Cc1ccc(-c2nc3cc(NC(=S)NC(=O)c4ccco4)ccc3o2)cc1	0	14	1	-46
Cc1cccc(NC(=O)c2sc3nc(C)cc(C(F)(F)F)c3c2N)n1	1	9	0	48*
CN(Cc1ccccc1)Cc1cccnc1	3	40	0	12
SMILES	GPR151 activ	MITF primary	FBW7 act	TEAD-YAP block
COc1ccc(S(=O)(=O)Nc2ccc(OC)c(OC)c2)cc1Cl	2	-2	0	38*
O=C1c2cccc3cccc(c23)C(=O)N1CCN1CCCCC1	0	7	0	68*
C[C@@H](N)c1ccc(C(=O)Nc2ccncc2)cc1	0	-3	0	50*
CCCCCOc1ccc(C(=O)C(CCCCC(CN(C)C)C(=O)c2ccc(OCCCCC)cc2)CN(C)C)cc1 (stereo not given)	1	-8	-1	-1
COc1ccc(CCNc2nc(-c3cccc(C(C)=O)c3)nc3c2ncn3-c2ccsc2)cc1	1	0	0	-1
CCN(CC)C(=O)C1CCCN(c2nc(N)c3ncn(-c4ccccc4)c3n2)C1 (stereo not given)	-2	-13	0	46*

Compound activity from PubChem.
